Source: PubChem BioAssay AID686979 (National Center for Advancing Translational Sciences (NCATS), 2013)
Values joined by “and” are separate entries in the source; they are usually repeats but may differ in a detail not shown here. Equal values may be shown once. The campaign covered roughly 420,000 compounds. About 50,000 (12%) were called active. About 26% were inconclusive and are not listed. This excerpt belongs to a sample that is enriched for actives. Unmarked numbers belong to inactive results. Calls follow the shape of the dose curve; as a rule, active = well fitted inhibition curve with a large enough effect; inconclusive = small, poorly fitted or top-dose-only effect; inactive = flat fitted curve, though single readings scatter.

Assay: qHTS for Inhibitors of human tyrosyl-DNA phosphodiesterase 1 (TDP1): qHTS in cells in presence of CPT; also: nearly all actives have a fitted effect of over 55% in size
Conditions: chicken DT40 Tdp1-/-;hTDP1 cells + 20 nM CPT, ATP luminescence, 48 h; series mostly up to 46.2 µM; activity change, negative = growth inhibition: at the top concentration
Outline: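 Chicken DT40 Tdp1-/- cells stably complemented with human TDP1 were seeded at 400 cells/well in medium containing 20 nM camptothecin, exposed to pin-transferred compounds, and grown at 37 °C for at least 48 hr. Viability was read as ATP luminescence.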
% is scaled to controls: 0 for no effect and ±100 for the full control effect; potency is read from the fitted curve at half-maximal effect.

| Structure (SMILES) | activity change, negative = growth inhibition | Potency |
| --- | --- | --- |
| CCOC(=O)N1CCC(Nc2c(NCCN3CCN(c4cccc(Cl)c4)CC3)c(=O)c2=O)CC1 | -3.1% |  |
| CCCc1nc(-c2ccccc2O)n(-c2ccccc2)n1 | -27.4% |  |
| CCc1cccc(-n2nnc(-c3nsc(NC(=O)c4ccc(C)cc4)n3)c2C)c1 |  | 9.2 µM (active) |
| CC(C#N)(NC(=O)CN1CCN(S(=O)(=O)c2cc(C(F)(F)F)ccc2Cl)CC1)C1CC1 (stereo unspecified) | -37.5% |  |
| O=C(COC(=O)c1ccccn1)Nc1cccc2ccccc12 | 1.49% |  |
| COc1cccc(C(=O)CC(=O)C(=O)Nc2ccc([N+](=O)[O-])cc2C)c1 |  | 23.1 µM (active) |
| CC(CO)N1CCS(=O)(=O)CC1 (stereo unspecified) | 9.38% |  |
| O=C(CSc1nccc(=O)[nH]1)Nc1ccc(N2CCOCC2)c(Cl)c1 | -2.28% |  |
| Cc1cccc(C(=O)N2CCN(S(=O)(=O)N3CCCCC3)CC2)c1 | -15.7% |  |
| CCOC(=O)C1=C(CN2CCc3ccccc32)NC(=O)NC1c1cccc([N+](=O)[O-])c1 (stereo unspecified) |  | 14.1 µM (active) |
| CC(=O)c1ccc(NC(=O)COc2ccccc2-c2nc(-c3ccccc3)no2)cc1 | 4.35% |  |
| Cc1nc2ccccc2c(=O)n1NC(=O)c1ccc(Cl)c([N+](=O)[O-])c1 | -1.58% |  |
| O=C(Nc1nnc(Cc2ccc(Cl)cc2)s1)c1cccnc1 | 1.2% |  |
| COc1ccc(Cc2nc(-c3ccccn3)no2)cc1OC | 4.02% |  |
| C=CC1=C(C(=O)O)N2C(=O)[C@@H](NC(=O)/C(=N/OCC(=O)O)c3csc(N)n3)[C@H]2SC1 | -3.01% |  |
| COc1ccc(-c2onc(C)c2C)cc1S(=O)(=O)NCCc1ccccc1 |  | 20.6 µM (active) |
| O=C(Nc1cc(S(=O)(=O)N2CCOCC2)ccc1N1CCOCC1)c1c(F)cccc1Cl | 4.69% |  |
| CSCCC(NC(=O)c1ccco1)C(=O)NCCc1ccc(F)cc1 (stereo unspecified) | -11.6% |  |
| COc1ccccc1Cc1c(-c2ccc(Cl)cc2)nc2c3ccccc3ccn12 |  | 25.9 µM (active) |
| O=C(CCS(=O)(=O)c1cc(Br)cc2c1N(C(=O)C1CC1)CC2)Nc1ccc(Br)cc1F | 12.1% |  |
| Cc1nccn1-c1ccc(NC(=O)[C@H]2O[C@@H](n3cnc4c(N)ncnc43)[C@H](O)[C@@H]2O)cc1 | 1.02% |  |
| CN(C)C(CNC(=O)c1ccc(OCc2cn3ccccc3n2)cc1)c1ccco1 (stereo unspecified) | 4.85% |  |

| Structure (SMILES) | activity change, negative = growth inhibition | Potency |
| --- | --- | --- |
| Cc1ccc2nsnc2c1S(=O)(=O)N1CCCC1C(=O)O (stereo unspecified) | 7.53% |  |
| COC(=O)[C@H](C)NC(=O)Nc1ccc(OC(F)(F)F)cc1 | 9.83% |  |
| COc1cccc(Cn2cnc3c([N+](=O)[O-])c(C)c(C)cc32)c1 | -13% |  |
| COC(=O)c1ccccc1SC1CC(=O)N(c2cccc(C)c2)C1=O (stereo unspecified) |  | 9.2 µM (active) |
| Cc1nn(-c2ccccc2)c(Cl)c1/C=N/NC(=O)c1nn(C)cc1[N+](=O)[O-] | -5.46% |  |
| CC(Sc1nnc(-c2ccccc2F)n1C1CC1)C(N)=O (stereo unspecified) | 0.143% |  |
| Cc1ccc(C(=O)Nc2ccccc2F)cc1S(=O)(=O)N1CCOCC1 | -22.7% |  |
| CCN(C(=O)COC(=O)Cc1c(F)cccc1Cl)c1c(N)n(Cc2ccccc2)c(=O)[nH]c1=O | 1.95% |  |
| CCOC(=O)N1CCC(N2Cc3cccc(C(=O)Nc4ccc(S(=O)(=O)N(CC)CC)cc4)c3C2=O)CC1 | -18.8% |  |
| CCc1ccc(-c2nn(-c3ccccc3C)cc2C(=O)N2CCN(C3CCS(=O)(=O)C3)CC2)cc1 (stereo unspecified) | -7.22% |  |
| NC(=O)c1oc2ccccc2c1NC(=O)CS(=O)(=O)c1ccccc1 | -14.5% |  |
| Cc1ccc(-n2c(Cc3cccs3)nnc2SCC(=O)OC(C)C)cc1 | 1.44% |  |
| COc1cccc(N(CC(=O)NC2CCCC2)C(=O)Cn2nnc(-c3ccc(C)o3)n2)c1 | 5.02% |  |
| O=C1c2ccccc2C(=O)c2c1cccc2N1CCN(CCO)CC1 | -17.2% |  |
| COc1ccc(SC[C@H](Cc2ccccc2)N2CCN(CCc3ccccc3)CCC2=O)cc1 |  | 23.1 µM (active) |
| N#CCc1ccc(OC(=O)c2cccnc2)cc1 | -0.983% |  |
| Cc1c(C)c2ccc(OCC(=O)N3CCC(C(=O)O)CC3)c(C)c2oc1=O | 17.1% |  |
| Cc1ccc2c(C)c(C(=O)N3CCC(N4CCC(C(=O)NC5CC5)CC4)CC3)oc2c1 | -0.225% |  |
| COc1ccc(CN2CCC3(CCC(CNC(=O)c4ccco4)O3)CC2)cc1OC (stereo unspecified) | -1.91% [at 9.04 µM] |  |
| Cc1ccccc1C(=O)Nc1ccccc1NC(=O)c1ccccc1C | -8.28% |  |
| CN1CCN(S(=O)(=O)c2ccc(Nc3ccc(F)cc3)nc2)CC1 | -5.23% |  |
| CCC(C)(C)n1nnnc1C(c1ccc(OC)c(OC)c1)N1CCN(C(=O)c2ccco2)CC1 (stereo unspecified) | 1.48% |  |

| Structure (SMILES) | activity change, negative = growth inhibition | Potency |
| --- | --- | --- |
| CCOc1cc(N2CCOCC2)c(OCC)cc1NC(=O)COc1cccc2cccnc12 |  | 10.3 µM (active) |
| Cc1cc(=O)oc2c3c(cc(OCC(=O)N[C@H](C(=O)O)c4ccccc4)c12)OC(C)(C)CC3 | 1.09% |  |
| Fc1ccc(/C=N/n2c(COc3ccccc3)n[nH]c2=S)cc1 | 0.518% |  |
| COc1ccc(C2=CC(c3cccc(OC)c3)n3nnnc3N2)cc1 (stereo unspecified) | 0.872% |  |
| O=C(COC(=O)c1ccc(O)cc1O)NC(=O)c1ccccc1 | -17.2% |  |
| CC(C)CCN1C(=O)c2ccc(C(=O)Nc3cccc(S(N)(=O)=O)c3)cc2C1=O | -22% |  |
| COc1ccccc1-c1nc(NCCNC(C)=O)c2ccccc2n1 | 0.18% |  |
| COc1cccc(CNS(=O)(=O)c2ccc3c(c2)CC(C)N3C(=O)C2CCC2)c1 (stereo unspecified) |  | 5.8 µM (active) and 7.31 µM (active) |
| Cc1cc(C(=O)COc2ccc(Br)cc2F)c(C)n1C1CC1 |  | 7.31 µM (active) |
| CCCCOc1ccc(C(C)(O)CCN2CCOCC2)cc1 (stereo unspecified) | 7.6% |  |
| Cc1ccnc(NC(=O)c2ccoc2C)c1 | -5.15% |  |
| CCCCNC(=O)CSc1nc2ccc(NC(=O)CSc3nnc(COc4ccccc4C)n3C)cc2s1 | -23.5% |  |
| CCS(=O)(=O)N1CCN(C(=O)c2cccs2)CC1 | 18.7% |  |
| NC(=O)C1CCN(C(=O)c2cn(-c3ccccc3)nc2-c2cccnc2)CC1 | -0.311% |  |
| Cc1cccc(C)c1NC(=O)C(c1cccc(F)c1)N1CCN(C)CC1 (stereo unspecified) | -28.4% |  |
| O=C(NCCc1ccccc1)c1ccc(OCCOc2ccccc2)cc1 | 0.389% |  |
| CSc1cccc(NC(=O)CSc2ccccc2)c1 | -0.186% |  |
| Cc1ccc(S(=O)(=O)Nc2nc(C)cc(-n3nc(C)cc3C)n2)cc1 | -29.3% |  |
| CCOC(=O)N1CCN(Cc2nnc(-c3ccccc3Cl)o2)CC1 | -24.8% |  |
| CCOc1ccc(NC(=O)c2cc(S(=O)(=O)N3CCCC3)c[nH]2)cc1 | -13.5% |  |
| O=C(COC(=O)c1cccnc1Cl)Nc1ccc(S(=O)(=O)N2CCOCC2)cc1 | -4.85% |  |
| Cc1ccc(NC(=O)NC(=O)N(C2CCCCC2)S(=O)(=O)c2ccccc2)cc1 | -10.3% |  |
